In all, about 360,000 compounds went through this assay and about 230 (0.064%) were called active. The sample holds actives, similar compounds and a random draw of the others, so the mix is not that of the screen. Values without a mark were called inactive. No stated cut-off is given here; in the data, active means activity above about 50% (passing the limit was not always enough); inconclusive means no clear call, values can overlap the other calls.

We go through 61 compounds from PubChem BioAssay AID504884 (Broad Institute, 2011).

In the experiment the test system is DNA topoisomerase I (Yersinia pestis CO92). In words: Yersinia pestis topoisomerase I inhibitors, primary screen, biochemical, cleavage product accumulation, plate reader, single point (AID 504884). The settings on record: Y. pestis Topo-I cleavage product accumulation, at 10 µM, active compounds read high.
As to `CC1(C)c2[nH]c3ccccc3c2C[C@H]2C(=O)N(N)CC(=O)N21`, the activity is -8.39%.

Take `O=C(Nc1ccc(S(=O)(=O)N2CCCCC2)cc1)C1CC(=O)N(c2ccc(F)cc2)C1` (stereo unspecified): the activity is 12.1%.

As to `CCc1cc(-c2n[nH]c(=S)n2CC(C)C)cs1`, the activity is 7.56%.

Regarding `O=C(Cc1ccccc1F)NC1CCSc2ccccc21` (stereo unspecified), the activity was 5.76%.

With `CC1(c2ccc3ccccc3c2)NC(=O)NC1=O` (stereo unspecified), the activity was 0.131%.

In the case of `CC(C)CCNC(=O)C(C)N(C(=O)Cn1nnc(-c2ccc(F)cc2)n1)C1CCCC1` (stereo unspecified), the activity is 21.2%.

As to `Cc1cccc(N2CCN(C(=O)COCc3cc(-c4ccc5c(c4)OCO5)on3)CC2)c1C`, the activity is 38.3%.

Consider `C=C1CCN([C@@H](Cc2ccccc2)C(=O)N2CCOCC2)S(=O)(=O)c2ccccc21`, for which the activity was 11.9%.

For the compound `Cc1ccc(S(=O)(=O)NCC(=O)NNC(=O)c2ccc(Br)cc2)cc1C`, the activity was 9.73%.

Consider `COc1ccc(N2CC(C)Cn3c2nc2c3c(=O)n(Cc3ccccc3F)c(=O)n2C)c(OC)c1` (stereo unspecified), for which the activity was 14.8%.

For the compound `Fc1ccc(Br)cc1/C=N/n1cnnc1`, the activity is 1.69%.

Take `C=C1c2cccc(OC)c2O[C@H](C(=O)OCC)[C@@H]1CCCCCC`: the activity is 39%.

For the compound `COC(=O)Nc1ccc(S(=O)(=O)N2CCN(CCN3C(=O)C4C5C=CC(C5)C4C3=O)CC2)cc1` (stereo unspecified), the activity was 0.176%.

Consider `Cc1cccc(OP(=O)(Oc2cccc(C)c2)OC(c2ccccc2)C(F)(F)F)c1` (stereo unspecified), for which the activity was 60.4% (active).

`CCN1CCc2nc(NC(=O)c3cc(F)c(F)cc3Cl)sc2C1`: the activity is 6.77%.

Consider `Cc1nnc(SCC(=O)NC(=O)NC2CCCC2)n1N`, for which the activity is -5.78%.

Turning to `CC(NC(=O)c1ccccc1C(=O)O)c1ccc(-n2ccnc2)cc1` (stereo unspecified), the activity was -18%.

On to `CS(=O)(=O)c1sc(C(=O)NC(=S)Nc2ccc(OC(F)(F)F)cc2)c2c1C=CCC2`, for which the activity was 6.39%.

For the compound `CC1CCCCC1NC(=O)c1cn(C)c2ccc(S(=O)(=O)N3CCOCC3)cc2c1=O` (stereo unspecified), the activity was -3.45%.

With `CCN(C(=O)COc1ccc(C(=O)c2ccccc2)cc1)c1ccccc1`, the activity is 51.2% (active).

Regarding `O=C(NCC(F)(F)F)Nc1nnc(C(F)(F)F)s1`, the activity was 11.4%.

For `CCC1C=C(c2ccccc2)C=CN=C1N(CC)CC` (stereo unspecified), the activity was 0.893%.

As to `C[N+]1(CCNC(=O)/C=N/O)CCCCC1`, the activity was 3.78%.

On to `CC(C)(C)N(Cc1ccccc1)C(=O)COC(=O)CCc1c[nH]c2ccccc12`, for which the activity is 1.59%.

As for `CCC1CCCCN1C(=O)CSc1nc2c(c(=O)n1C)SC(C)C2` (stereo unspecified), the activity was 16.8%.

Take `O=S(=O)(Nc1ccc2[nH]ncc2c1)c1ccccc1Cl`: the activity was 5.56%.

With `Cc1ccc(N2C(=O)CC(NCc3ccc4c(c3)OCO4)C2=O)cc1Cl` (stereo unspecified), the activity was 4.73%.

As to `COc1ccc(C(CCN(Cc2ccc(OC)c(OC)c2)C(=O)CCl)c2ccccc2)cc1` (stereo unspecified), the activity was 12.3%.

In the case of `O=C(NC1CCC(O)CC1)c1ccccc1OCc1ccc(F)cc1` (stereo unspecified), the activity is 1.15%.

For `CC(C(=O)NC1CCCCC1)N1C(=O)c2cccc3cccc1c23` (stereo unspecified), the activity was 10.7%.

Take `CCCCCn1c(SCCC(C)C)nc2c1c(=O)[nH]c(=O)n2C`: the activity is 112% (active).

In the case of `Cc1ccccc1N1CC(C(=O)Nc2ccc(S(=O)(=O)N3CCCC3)cc2)CC1=O` (stereo unspecified), the activity was 10.6%.

`CCCCn1c(N)c(N(CCOC)C(=O)COc2c(C)cccc2C)c(=O)[nH]c1=O`: the activity is -2.82%.

As for `CC(C)CN(C(=O)Cn1c(=O)cnc2ccccc21)C1CCS(=O)(=O)C1` (stereo unspecified), the activity is 1.02%.

Take `COc1cccc2c1OCC(C(=O)NCc1ccc(Cl)cc1Cl)=C2`: the activity is 5.83%.

Take `O=S(=O)(c1ccc(-c2ccno2)s1)N1CCCCC1`: the activity was 0.748%.

In the case of `O=S(=O)(c1cccc2nonc12)N1CCN(c2cccc(Cl)c2)CC1`, the activity is 8.66%.

In the case of `N#Cc1ccc(/C=C2\CCn3c2nc2cc(C(=O)O)ccc2c3=O)cc1`, the activity is 5.43%.

With `CCCC(C)C(=O)OCC(=O)Nc1c(Br)cc(C)cc1Br` (stereo unspecified), the activity is 0.888%.

As to `CN(Cc1ccc(F)cc1)C(=O)COc1ccc2ccccc2c1`, the activity was 27.3%.

In the case of `CCn1ncc(C2=NOC(C(=O)Nc3ccccc3C(=O)OC)C2)c1C` (stereo unspecified), the activity was 16.1%.

With `c1ccc(CC2CCN(c3nc4ccccc4n4cnnc34)CC2)cc1`, the activity was 27.5%.

With `O=C1NNC(c2ccccc2)=N/C1=C\c1ccc(Cl)cc1`, the activity was -4.41%.

As to `CCc1ccc(C(=O)OCC(=O)NCC(F)(F)F)cc1`, the activity was 7.38%.

With `CC1Cc2cc(/C(O)=C3\C(=O)C(=O)N(Cc4cccnc4)C3c3ccccc3F)ccc2O1` (stereo unspecified), the activity was 2.42%.

Turning to `CN(C)/C=C(/C(=O)c1ccccc1Cl)S(C)(=O)=O`, the activity was 3.93%.

With `CCCCCN(C(=O)CCC(=O)OCCOc1ccc(OC)cc1)c1c(N)n(CCCC)c(=O)[nH]c1=O`, the activity was 20.2%.

As to `Cc1ccccc1-c1nc(CS(=O)(=O)CC(=O)N2CCc3ccccc3C2)c(C)o1`, the activity was 32.1%.

In the case of `COc1ccccc1CNC(=O)CNC(=O)c1cn(-c2ccccc2OC)c(=O)c2ccccc12`, the activity was 2.16%.

As for `CC(=O)Nc1ccc(Nc2ncnc3c2nnn3Cc2ccccc2Cl)cc1`, the activity is 2.24%.

In the case of `CC(=O)Nc1ccc(SC[C@H](Cc2ccccc2)N2CC[C@@H](C)CCC2=O)cc1`, the activity is 25.8%.

`CN(C)C(=O)CCc1ccc2c3c([nH]c2c1)[C@]1(C)[C@@H](C(=O)N2CCOCC2)C[C@H](CC(=O)NCCc2ccccn2)C(=O)N1CC3`: the activity is 4.43%.

As to `CCc1ccc(OCC(O)CN2CCN(CCO)CC2)cc1` (stereo unspecified), the activity is 5.47%.

As to `COc1ccc(OC)c(CN2CCN(C(=O)CNC(=O)c3cc(C)cc(C)c3)CC2)c1`, the activity is 9.4%.

Regarding `CCCCNC1(C#N)CCN(Cc2ccccc2)CC1`, the activity is -6.77%.

As to `CCOC(=O)C(C)Oc1cccc2c(=O)n(CC(=O)N3CCc4ccccc43)ccc12` (stereo unspecified), the activity is -0.583%.

Regarding `COc1cccc(N(CC(=O)NCCSc2ccccn2)S(C)(=O)=O)c1`, the activity was -7.24%.

For `CC1CC(C)CN(c2ccc(S(=O)(=O)N3CCOCC3)cc2)C1` (stereo unspecified), the activity was 31.2%.

As to `CSc1ccc(S(=O)(=O)N2CCC(C(=O)NCCc3ccccc3)CC2)cc1`, the activity is 3.52%.

Take `Cc1cnc(C(=O)OCc2c(C)cc(C(C)(C)C)cc2C)cn1`: the activity is 33.4%.

In the case of `NC(Cc1ccc(F)cc1)c1csc(Nc2nncc3ccccc23)n1` (stereo unspecified), the activity was -11.6%.
